BRCT inh red = inhibitors of human BRCA1 BRCT-phosphoprotein interaction (red fluorophore); BRCT-phosphopeptide binding, red fluorescence polarization; Potency, µM (highest dose often 76.9 µM), most hits filed as inhibitors; hit rate 0.03% among 75,000; AID 892
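Fluorescence polarization: 100 nM His-tagged BRCA1 BRCT with 100 nM TAMRA-labelled phospho-BACH1 decapeptide, phosphate buffer pH 7.3 with 150 mM NaCl, DTT, 0.01% Tween 20; 12 min RT. Binding inhibition seen as FP decrease.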
Tau fil binding = tau filament binding. hit rate 2% among 71,000. Potency, µM (highest dose often 57.1 µM). P10636. recombinant tau filaments, thioflavin S fluorescence, 15 h; filaments grown with octadecylsulfate alongside compound. AID 596;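 further: actives lower thioflavin S fluorescence by blocking filaments or displacing dye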
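His-tagged recombinant human tau (exons 2, 3 and 10 included), 1 uM, was induced to fibrillize by 30 uM sodium octadecylsulfate with compound present. After 15 h at 37 C, thioflavine S fluorescence (ex 450, em 510 nm) was read.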
YjeE inh = YjeE (TsaE) inhibition, E. coli | P0AF67 | purified YjeE enzyme, qHTS inhibition assay | Potency, µM | hit rate 0.05% among 71,000 | AID 605
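Fluorescence polarization of a BODIPY Texas Red–ADP probe (2 uM) bound to purified YjeE (10 uM) was read after 15 min room-temperature incubation with compounds. Loss of polarization marks inhibitors; ADP serves as titrated control.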
BRCT PPI green = inhibitors of human BRCA1 BRCT-phosphoprotein interaction (green fluorophore). P38398. BRCA1 BRCT-phosphopeptide binding, green fluorescence polarization. Potency, µM (highest dose often 76.9 µM), actives largely listed as inhibitors. hit rate 0.05% among 75,000
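Fluorescence polarization: His-tagged BRCT (~35 kDa BRCA1 C-terminus, 250 nM) bound to 100 nM fluorescein-labeled phosphorylated 10-aa BACH1 peptide, pH 7.3 phosphate buffer with DTT and Tween 20. Compounds incubated 12 min at room temperature; inhibition read as lowered polarization.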
15-hLO inh = blocks human 15-lipoxygenase activity; purified 15hLO-1, xylenol orange hydroperoxide absorbance; hit rate 1.4% among 74,000; Potency, µM (titrated, usually from 57.1 µM), usual class: inhibitors; further: nearly all actives have a fitted effect of over 55% in size
Target sequence (P16050 whole entry, looked up): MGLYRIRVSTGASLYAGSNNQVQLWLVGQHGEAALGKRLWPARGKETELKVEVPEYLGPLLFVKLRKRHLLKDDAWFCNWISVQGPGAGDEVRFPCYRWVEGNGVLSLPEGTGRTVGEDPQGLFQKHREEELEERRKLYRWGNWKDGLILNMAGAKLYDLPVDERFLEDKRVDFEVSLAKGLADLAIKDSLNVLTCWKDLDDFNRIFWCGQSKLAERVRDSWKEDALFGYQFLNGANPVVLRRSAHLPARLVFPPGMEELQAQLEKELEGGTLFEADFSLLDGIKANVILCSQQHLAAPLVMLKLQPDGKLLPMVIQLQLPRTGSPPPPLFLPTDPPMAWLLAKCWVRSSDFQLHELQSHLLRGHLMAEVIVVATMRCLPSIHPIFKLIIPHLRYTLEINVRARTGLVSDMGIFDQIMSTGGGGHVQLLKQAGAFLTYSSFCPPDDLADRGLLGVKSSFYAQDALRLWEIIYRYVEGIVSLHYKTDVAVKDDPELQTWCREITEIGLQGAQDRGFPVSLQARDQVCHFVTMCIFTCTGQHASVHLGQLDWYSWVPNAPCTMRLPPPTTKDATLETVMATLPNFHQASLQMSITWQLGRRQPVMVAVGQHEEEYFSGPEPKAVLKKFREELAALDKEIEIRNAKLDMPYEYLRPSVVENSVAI
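Quantitative HTS in 25 mM Hepes pH 7.5 containing 0.01% Triton X-100: human 15hLO-1 at 40 nM, arachidonic acid at 50 uM, 6 min turnover. Product quantified via ferrous oxidation/xylenol orange, 573:405 nm absorbance ratio.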
DNA Pol III inh = inhibitors of bacterial DNA polymerase III holoenzyme | reconstituted DNA polymerase III holoenzyme replication, biochemical | Potency, µM (series often up to 57.1 µM) | hit rate 0.25% among 71,000 | AID 603
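Reconstituted *E. coli* holoenzyme (0.35 nM Pol III, 1 nM beta, 154 nM SSB, 2 nM primase) was preincubated with compound for 15 min at RT. Synthesis on 1.4 nM ssM13Gori ran 35 min, then was stopped with PicoGreen/EDTA and read as dsDNA fluorescence.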
Hits are given with their value; n = inactive; u = inconclusive; x = no result shown; ! = not confirmed by another sample; [ ] = dose if it differs, or a comment. The list is not random: actives were taken first. Their share in the collection is about 3.1%. The call rests on the fitted dose curve; in most records, active means well fitted curve in the direction sought with a large enough effect; inconclusive means small, poorly fitted or top-dose-only effect, or another doubt; inactive means no such curve, though single readings can be large; an effect the other way counts as inactive or inconclusive.

SMILES	BRCT inh red	Tau fil binding	YjeE inh	BRCT PPI green	15-hLO inh	DNA Pol III inh
c1cncc(-c2nc(-n3ccnc3)c3ccccc3n2)c1	n	n	n	n	n	n
N#CC(=C(/N)Sc1ccccc1N)/C(C#N)=C(/N)Sc1ccccc1N	n	u	n	n	13µM!	n
CCn1c2ccccc2c2cc(N)ccc21	n	3.2µM	n	n	n	n
CCOC(=O)c1sc(-c2ccccc2)cc1N	n	n	n	n	n	n
CCn1c(C)cc(=S)c2ccccc21	n	5µM	n	n	n	n
NCCCC(=O)N1c2ccccc2Sc2ccccc21	n	u	n	n	n	n
O=C(NCCN1CCOCC1)c1ccc(-n2c(=O)c(=O)[nH]c3ccccc32)cc1	n	x	x	n	n	x
O=c1cc(-c2ccccc2)oc2c(O)c(O)ccc12	n	x	x	n[3.08 µM]	5µM	x
O=C(CSc1nnc(-c2cccs2)o1)c1cccs1	n	n	n	n	n	n
CC(=O)[C@@]1(O)Cc2c(O)c3c(c(O)c2[C@H](O[C@H]2C[C@H](N)[C@H](O)[C@H](C)O2)C1)C(=O)c1ccccc1C3=O	13µM	1.6µM	50µM	n	u	4µM
CCCCOC(=O)C(C#N)c1nc2ccccc2nc1N1CCOCC1 (stereo not drawn)	n	4µM	n	n	n	n
CO[C@@H]1/C=C\O[C@]2(C)Oc3c(C)c(O)c4c(O)c(cc(O)c4c3C2=O)NC(=O)/C(C)=C\C=C/[C@H](C)[C@@H](O)[C@H](C)[C@H](O)[C@H](C)[C@H](OC(C)=O)[C@@H]1C	n[15.4 µM]	n[11.4 µM]	n	n[15.4 µM]	n[11.4 µM]	n[11.4 µM]
CC(=O)Nc1c(Cl)n(C(C)=O)c2ccccc12	n	20µM	n	n	n	n
CCOC(=O)c1cc(-c2ccccc2)sc1N	n	25µM	n	n	u	n
CCC(/C=C/C(C)C1CCC2C3CC=C4CC(O)CC[C@@]4(C)C3CC[C@@]12C)C(C)C (stereo partly drawn)	n	x	x	n	n	x
O=[N+]([O-])c1ccc(-c2nc(-c3ccc(F)cc3)c(-c3ccncc3)[nH]2)cc1	n	x	x	n	n	x
O=C1OC(=O)c2c(Cl)c(Cl)c(Cl)c(Cl)c21	n	n	n	n	n	n
COc1ccc(OC)c(S(=O)(=O)Nc2ccc(C(N)=O)cc2)c1	n	n	n	n	n	n
CNc1nc2c(c(=O)n(C)c(=O)n2C)n1Cc1ccccc1	n	n	n	n	n	n
Cc1cc(OCCCCCNCCO)cc(C)c1Cl	n	2.5µM	n	n	n[11.4 µM]	n[11.4 µM]
CCN1CCN(CCC(=O)Nc2ccccc2OC)CC1	n	n	u	n	n	n
COc1ccc(OC2C=CC(c3ccccc3)OC2CO)cc1 (stereo not drawn)	n[15.4 µM]	x	x	n[15.4 µM]	n[11.4 µM]	x
CC(=O)n1nc(-c2ccco2)nc1SCc1ccccc1	n	25µM	n	n	4µM	u
O=C(CN1CCCC1)N1c2ccccc2Sc2ccccc21	n	20µM	n	n	u	n
Cc1cnc(CNc2nc(-c3ccoc3)nc3ccccc23)cn1	n	n	n	n	n	n
SMILES	BRCT inh red	Tau fil binding	YjeE inh	BRCT PPI green	15-hLO inh	DNA Pol III inh
C#C[C@@]1(O)CC[C@@H]2[C@@H]3CCC4=CC(=O)CC[C@@H]4[C@H]3CC[C@]21C	n	n	n	n	n	n
COC(=O)N1[C@H](C)C=C[C@]1(Cc1ccccc1)C(=O)NCc1ccc(N(C)C)cc1	n	n	n	n	20µM	n
CC(=O)Nc1ccc(C(=O)Nc2ccc3c(c2)OCO3)cc1	n	20µM	n	n	n	n
Cc1cc(NC(=O)c2cnn3c(C(F)F)cc(-c4ccccc4)nc23)no1	n	u	n	n	n	n
CCc1ccccc1OC[C@@H](O)CN[C@H]1CCCc2ccccc21	n	13µM	n	n	n	n
Cc1cc(NC(=O)c2cnn3c(C(F)(F)F)cc(-c4ccccc4)nc23)no1	n	3.2µM	n	n	n	n

Screening results deposited in PubChem by National Center for Advancing Translational Sciences (NCATS).
